# From PubChem BioAssay (EPA / NIEHS)
# Results filed as inconclusive are left out. The source made the active and inactive calls. How the source made its calls: active means hit-call score of the fitted dose curve at least 0.9, where 1 is the maximum; inconclusive means response in the unintended direction; inactive means score below 0.9.
# Key:
# [1] = molecular target: human Phosphodiesterase 5 (PDE5), PDE5A (gene 8654) (UniProt O76074); assay: NVS_ENZ_hPDE5: NovaScreen (NVS) Enzymatic Assay for human Phosphodiesterase 5 (PDE5) (AID 2283194)
# Outline: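 Screening began in duplicate at 25 uM, with actives taken into concentration-response. Enzyme activity of recombinant PDE5 toward its substrate was measured at 1 h by fluorescence mobility-shift detection, relative to DMSO controls.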
# [2] = molecular target: human Janus Kinase 2 (Jak2), JAK2 (gene 3717) (UniProt O60674); assay: NVS_ENZ_hJak2: NovaScreen (NVS) Enzymatic Assay for human Janus Kinase 2 (Jak2) (AID 2283169)
# Outline: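 Single-point duplicate screen at 25 uM, with hits run in concentration series to a 50 uM top dose. Substrate-product separation by mobility shift with fluorescence detection, 1 h post-dosing; DMSO baseline.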
# [3] = molecular target: human Phosphodiesterase 4A1 (PDE4A1), PDE4A (gene 5141) (UniProt P27815); assay: NVS_ENZ_hPDE4A1: NovaScreen (NVS) Enzymatic Assay for human Phosphodiesterase 4A1 (PDE4A1) (AID 2283191)
# Outline: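 Fluorescent substrate turnover by recombinant PDE4A1 read after 1 h by mobility-shift separation. Primary duplicate screen at 25 uM; hits retested in concentration series with a 50 uM maximum, relative to DMSO.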
# [4] = molecular target: human Phosphodiesterase 10 (PDE10), PDE10A (gene 10846) (UniProt Q9Y233); assay: NVS_ENZ_hPDE10: NovaScreen (NVS) Enzymatic Assay for human Phosphodiesterase 10 (PDE10) (AID 2283195)
# Outline: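 Biochemical single-readout PDE10A assay, cell-free, extracted protein. Compounds first screened at 25 uM in duplicate, hits then titrated to 50 uM max. Activity measured after 1 h; loss-of-signal fitted against DMSO negative control.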
# [5] = molecular target: Collagenase 3 (Homo sapiens) (UniProt P45452); assay: NVS_ENZ_hMMP13: NovaScreen (NVS) Enzymatic Assay for human Matrix Metalloproteinase-13 (MMP13) (AID 2283182)
# Outline: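 Recombinant MMP13 cleaving fluorescent substrate, cell-free, measured 1 h after dosing. Primary duplicate screen at 25 uM; actives tested in concentration-response up to 50 uM; loss of signal relative to DMSO.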
# [6] = molecular target: human Matrix Metalloproteinase-2 (MMP2), MMP2 (gene 4313) (UniProt P08253); assay: NVS_ENZ_hMMP2: NovaScreen (NVS) Enzymatic Assay for human Matrix Metalloproteinase-2 (MMP2) (AID 2283184)
# Outline: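 Compounds first screened in duplicate at a single 25 uM, with actives followed up in concentration series. Recombinant human MMP2 cleaves a fluorogenic substrate; fluorescence taken at 1 h, inhibition fitted relative to DMSO.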
# [7] = molecular target: human Matrix Metalloproteinase-3 (MMP3), MMP3 (gene 4314) (UniProt P08254); assay: NVS_ENZ_hMMP3: NovaScreen (NVS) Enzymatic Assay for human Matrix Metalloproteinase-3 (MMP3) (AID 2283185)
# Outline: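 Fluorescent substrate turnover by recombinant MMP3 read after 1 h, signal loss scored against DMSO. Compounds first run in duplicate at 25 uM single dose, then actives confirmed by concentration series.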
# [8] = molecular target: human Matrix Metalloproteinase-9 (MMP9), MMP9 (gene 4318) (UniProt P14780); assay: NVS_ENZ_hMMP9: NovaScreen (NVS) Enzymatic Assay for human Matrix Metalloproteinase-9 (MMP9) (AID 2283190);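 further: cell-free recombinant MMP9 protease activity read by fluorescent substrate signal; active means inhibition seen as loss of fluorescence signal versus DMSO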
# Outline: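 Cell-free fluorescence-intensity enzyme activity assay using extracted protein, read 1 h after dosing. Loss of signal versus DMSO baseline indicates inhibition; primary screen in duplicate at 25 uM, actives followed up in concentration series.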
# [9] = molecular target: cAMP-dependent protein kinase catalytic subunit alpha (Homo sapiens) (UniProt P17612); assay: NVS_ENZ_hPKA: NovaScreen (NVS) Enzymatic Assay for human Protein Kinase A (PKA) (AID 2283192)
# Outline: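 Cell-free kinase activity read by fluorescence after mobility-shift separation of substrate and product, 1 h post-dosing. Single-concentration duplicate screen (25 uM) preceded singleton concentration series (top 50 uM); loss of signal versus DMSO.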
# [10] = molecular target: human Protein Phosphatase, Mg2+/Mn2+ Dependent 1A (PPM1A), PPM1A (gene 5494) (UniProt P35813); assay: NVS_ENZ_hPPM1A: NovaScreen (NVS) Enzymatic Assay for human Protein Phosphatase, Mg2+/Mn2+ Dependent 1A (PPM1A) (AID 2283198)
# Outline: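 Primary screen in duplicate at 25 uM, with actives then titrated to a maximum of 50 uM. Recombinant PPM1A dephosphorylation of fluorescent substrate measured at 1 h, with substrate and product separated by mobility shift; inhibition fitted against DMSO.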
# [11] = molecular target: human MAP Kinase-Activated Protein Kinase 2 (MAPKAPK2), MAPKAPK2 (gene 9261) (UniProt P49137); assay: NVS_ENZ_hMAPKAPK2: NovaScreen (NVS) Enzymatic Assay for human MAP Kinase-Activated Protein Kinase 2 (MAPKAPK2) (AID 2283178)
# Outline: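 Chemicals screened in duplicate at 25 uM, then to 50 uM top concentration in concentration-response, against recombinant human MAPKAPK2; substrate conversion read 1 hr post-dosing by fluorescence after electrophoretic mobility-shift separation, loss-of-signal relative to DMSO.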
# [12] = molecular target: Tyrosine-protein phosphatase non-receptor type 11 (Homo sapiens) (UniProt Q06124); assay: NVS_ENZ_hPTPN11: NovaScreen (NVS) Enzymatic Assay for human Protein Tyrosine Phosphatase Non-receptor Type 11 (PTPN11) (AID 2283202)
# Outline: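 Compounds first tested in duplicate at 25 uM; those reaching ~30% inhibition rerun in singleton concentration-response, top 50 uM. Phosphatase activity measured after 0.5 h by fluorescence with mobility-shift separation, relative to DMSO.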
# [13] = molecular target: human Matrix Metalloproteinase-7 (MMP7), MMP7 (gene 4316) (UniProt P09237); assay: NVS_ENZ_hMMP7: NovaScreen (NVS) Enzymatic Assay for human Matrix Metalloproteinase-7 (MMP7) (AID 2283183)
# Outline: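 Compounds first tested at 25 uM in duplicate, then at up to 50 uM in concentration series if active. Protease activity measured by fluorescence intensity 1 h after dosing, with fitting relative to DMSO.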
# human Janus Kinase 2 (Jak2), JAK2 (gene 3717), sequence (O60674 whole entry, looked up): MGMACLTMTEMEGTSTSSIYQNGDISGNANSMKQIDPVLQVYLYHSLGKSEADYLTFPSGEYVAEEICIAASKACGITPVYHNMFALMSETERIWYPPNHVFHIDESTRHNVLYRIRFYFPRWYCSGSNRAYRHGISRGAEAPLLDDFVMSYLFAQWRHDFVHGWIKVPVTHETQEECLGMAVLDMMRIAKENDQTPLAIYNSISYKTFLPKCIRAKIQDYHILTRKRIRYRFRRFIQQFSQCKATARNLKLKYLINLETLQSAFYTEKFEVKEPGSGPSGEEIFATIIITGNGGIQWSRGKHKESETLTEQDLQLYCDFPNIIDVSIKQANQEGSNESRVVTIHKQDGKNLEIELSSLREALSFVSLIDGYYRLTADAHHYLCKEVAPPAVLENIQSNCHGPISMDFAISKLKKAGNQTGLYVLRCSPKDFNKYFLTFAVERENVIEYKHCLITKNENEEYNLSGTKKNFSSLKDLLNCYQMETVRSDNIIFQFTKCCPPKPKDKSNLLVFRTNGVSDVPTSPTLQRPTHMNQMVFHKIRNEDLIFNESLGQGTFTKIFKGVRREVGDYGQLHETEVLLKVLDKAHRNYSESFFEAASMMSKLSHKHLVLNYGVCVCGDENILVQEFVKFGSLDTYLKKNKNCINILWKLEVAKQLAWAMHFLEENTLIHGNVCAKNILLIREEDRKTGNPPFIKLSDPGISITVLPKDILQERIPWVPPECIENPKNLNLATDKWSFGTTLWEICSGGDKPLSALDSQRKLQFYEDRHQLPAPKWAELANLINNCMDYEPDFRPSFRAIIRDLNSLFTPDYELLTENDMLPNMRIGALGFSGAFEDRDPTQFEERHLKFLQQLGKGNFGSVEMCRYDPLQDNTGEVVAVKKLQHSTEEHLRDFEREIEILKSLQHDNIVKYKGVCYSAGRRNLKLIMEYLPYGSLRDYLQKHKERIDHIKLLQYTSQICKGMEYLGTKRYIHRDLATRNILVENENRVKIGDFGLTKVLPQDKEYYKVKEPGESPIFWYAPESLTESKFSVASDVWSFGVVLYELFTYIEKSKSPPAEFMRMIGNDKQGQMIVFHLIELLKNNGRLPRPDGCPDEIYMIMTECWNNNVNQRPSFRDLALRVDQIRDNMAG
# human Phosphodiesterase 4A1 (PDE4A1), PDE4A (gene 5141), sequence (P27815 whole entry, looked up): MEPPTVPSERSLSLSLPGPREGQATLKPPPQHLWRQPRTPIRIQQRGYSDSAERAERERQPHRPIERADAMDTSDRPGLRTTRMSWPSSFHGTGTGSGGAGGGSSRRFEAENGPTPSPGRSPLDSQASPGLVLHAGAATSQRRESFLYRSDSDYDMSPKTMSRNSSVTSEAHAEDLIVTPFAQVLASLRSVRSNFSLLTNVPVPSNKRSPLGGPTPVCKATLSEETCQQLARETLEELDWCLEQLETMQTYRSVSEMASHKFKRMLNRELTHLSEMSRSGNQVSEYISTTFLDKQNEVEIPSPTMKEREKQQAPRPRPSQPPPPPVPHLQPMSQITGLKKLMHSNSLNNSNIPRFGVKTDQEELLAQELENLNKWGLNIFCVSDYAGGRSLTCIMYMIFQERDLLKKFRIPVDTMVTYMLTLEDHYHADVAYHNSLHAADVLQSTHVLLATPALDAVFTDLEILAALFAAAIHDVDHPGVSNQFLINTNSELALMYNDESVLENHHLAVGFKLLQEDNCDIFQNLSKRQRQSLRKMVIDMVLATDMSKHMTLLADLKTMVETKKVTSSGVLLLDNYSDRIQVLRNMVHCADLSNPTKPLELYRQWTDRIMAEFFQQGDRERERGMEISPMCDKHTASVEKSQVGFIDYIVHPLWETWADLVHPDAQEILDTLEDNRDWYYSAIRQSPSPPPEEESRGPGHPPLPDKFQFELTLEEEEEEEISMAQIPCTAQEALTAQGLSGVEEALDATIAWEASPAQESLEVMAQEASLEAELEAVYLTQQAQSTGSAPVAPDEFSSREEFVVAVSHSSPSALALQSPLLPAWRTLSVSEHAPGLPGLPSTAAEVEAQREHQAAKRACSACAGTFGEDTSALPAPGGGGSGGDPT
# human MAP Kinase-Activated Protein Kinase 2 (MAPKAPK2), MAPKAPK2 (gene 9261), sequence (P49137 whole entry, looked up): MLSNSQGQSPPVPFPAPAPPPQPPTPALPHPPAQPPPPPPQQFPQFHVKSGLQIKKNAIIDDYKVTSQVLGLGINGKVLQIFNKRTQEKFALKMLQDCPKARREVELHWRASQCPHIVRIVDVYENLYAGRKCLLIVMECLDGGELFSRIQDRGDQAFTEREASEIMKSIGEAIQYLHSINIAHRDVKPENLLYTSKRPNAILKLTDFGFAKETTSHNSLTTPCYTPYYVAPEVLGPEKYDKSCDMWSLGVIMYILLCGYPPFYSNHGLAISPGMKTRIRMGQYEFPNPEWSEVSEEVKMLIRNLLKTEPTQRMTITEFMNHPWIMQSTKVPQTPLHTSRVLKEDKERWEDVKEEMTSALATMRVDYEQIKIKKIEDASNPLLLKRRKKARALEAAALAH
# human Protein Phosphatase, Mg2+/Mn2+ Dependent 1A (PPM1A), PPM1A (gene 5494), sequence (P35813 whole entry, looked up): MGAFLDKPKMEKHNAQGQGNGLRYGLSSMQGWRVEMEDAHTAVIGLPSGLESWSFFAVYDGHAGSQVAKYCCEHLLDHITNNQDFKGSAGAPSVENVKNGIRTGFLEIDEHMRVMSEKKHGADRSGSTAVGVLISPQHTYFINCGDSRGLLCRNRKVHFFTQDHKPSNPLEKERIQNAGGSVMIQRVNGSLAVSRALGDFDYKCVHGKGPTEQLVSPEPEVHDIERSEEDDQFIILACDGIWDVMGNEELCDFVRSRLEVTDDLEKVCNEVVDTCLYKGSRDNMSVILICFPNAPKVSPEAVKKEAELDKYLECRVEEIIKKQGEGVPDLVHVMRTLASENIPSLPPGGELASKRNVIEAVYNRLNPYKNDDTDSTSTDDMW
# human Matrix Metalloproteinase-3 (MMP3), MMP3 (gene 4314), sequence (P08254 whole entry, looked up): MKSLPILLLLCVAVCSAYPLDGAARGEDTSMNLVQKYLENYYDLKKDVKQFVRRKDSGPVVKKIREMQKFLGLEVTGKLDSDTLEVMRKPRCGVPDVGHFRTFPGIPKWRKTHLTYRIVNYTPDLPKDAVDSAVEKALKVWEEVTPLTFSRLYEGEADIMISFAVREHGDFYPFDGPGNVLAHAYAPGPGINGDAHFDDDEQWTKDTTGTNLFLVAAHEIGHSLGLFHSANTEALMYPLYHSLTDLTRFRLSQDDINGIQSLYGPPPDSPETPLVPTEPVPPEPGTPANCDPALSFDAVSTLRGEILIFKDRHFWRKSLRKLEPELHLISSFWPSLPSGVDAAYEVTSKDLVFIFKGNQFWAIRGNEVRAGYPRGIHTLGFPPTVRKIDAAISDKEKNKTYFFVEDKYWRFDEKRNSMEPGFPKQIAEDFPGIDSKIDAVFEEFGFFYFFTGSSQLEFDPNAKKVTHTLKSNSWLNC
# human Matrix Metalloproteinase-7 (MMP7), MMP7 (gene 4316), sequence (P09237 whole entry, looked up): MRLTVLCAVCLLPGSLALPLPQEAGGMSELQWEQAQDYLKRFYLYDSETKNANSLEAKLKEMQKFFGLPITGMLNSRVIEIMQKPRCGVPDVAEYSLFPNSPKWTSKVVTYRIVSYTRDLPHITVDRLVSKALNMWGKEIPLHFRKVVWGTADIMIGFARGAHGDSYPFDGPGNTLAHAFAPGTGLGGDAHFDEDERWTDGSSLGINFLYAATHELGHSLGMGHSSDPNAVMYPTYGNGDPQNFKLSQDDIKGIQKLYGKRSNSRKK
# Tyrosine-protein phosphatase non-receptor type 11 (Homo sapiens), sequence (Q06124 whole entry, looked up): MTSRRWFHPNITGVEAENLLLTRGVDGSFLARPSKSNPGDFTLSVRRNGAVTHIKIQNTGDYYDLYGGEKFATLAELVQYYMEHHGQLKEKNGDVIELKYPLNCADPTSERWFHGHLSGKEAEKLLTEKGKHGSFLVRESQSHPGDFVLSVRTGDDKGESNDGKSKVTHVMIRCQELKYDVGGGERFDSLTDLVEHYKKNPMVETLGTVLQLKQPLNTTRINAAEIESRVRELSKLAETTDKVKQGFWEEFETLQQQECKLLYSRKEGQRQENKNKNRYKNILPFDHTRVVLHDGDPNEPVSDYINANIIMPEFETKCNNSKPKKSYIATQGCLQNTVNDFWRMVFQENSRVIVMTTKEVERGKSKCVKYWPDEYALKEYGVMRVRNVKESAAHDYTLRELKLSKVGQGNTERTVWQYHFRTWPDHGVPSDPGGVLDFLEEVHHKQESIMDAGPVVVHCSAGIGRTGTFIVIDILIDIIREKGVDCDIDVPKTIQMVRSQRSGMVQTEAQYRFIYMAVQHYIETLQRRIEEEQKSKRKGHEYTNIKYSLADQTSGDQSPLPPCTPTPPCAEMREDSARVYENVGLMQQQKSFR
# human Matrix Metalloproteinase-9 (MMP9), MMP9 (gene 4318), sequence (P14780 whole entry, looked up): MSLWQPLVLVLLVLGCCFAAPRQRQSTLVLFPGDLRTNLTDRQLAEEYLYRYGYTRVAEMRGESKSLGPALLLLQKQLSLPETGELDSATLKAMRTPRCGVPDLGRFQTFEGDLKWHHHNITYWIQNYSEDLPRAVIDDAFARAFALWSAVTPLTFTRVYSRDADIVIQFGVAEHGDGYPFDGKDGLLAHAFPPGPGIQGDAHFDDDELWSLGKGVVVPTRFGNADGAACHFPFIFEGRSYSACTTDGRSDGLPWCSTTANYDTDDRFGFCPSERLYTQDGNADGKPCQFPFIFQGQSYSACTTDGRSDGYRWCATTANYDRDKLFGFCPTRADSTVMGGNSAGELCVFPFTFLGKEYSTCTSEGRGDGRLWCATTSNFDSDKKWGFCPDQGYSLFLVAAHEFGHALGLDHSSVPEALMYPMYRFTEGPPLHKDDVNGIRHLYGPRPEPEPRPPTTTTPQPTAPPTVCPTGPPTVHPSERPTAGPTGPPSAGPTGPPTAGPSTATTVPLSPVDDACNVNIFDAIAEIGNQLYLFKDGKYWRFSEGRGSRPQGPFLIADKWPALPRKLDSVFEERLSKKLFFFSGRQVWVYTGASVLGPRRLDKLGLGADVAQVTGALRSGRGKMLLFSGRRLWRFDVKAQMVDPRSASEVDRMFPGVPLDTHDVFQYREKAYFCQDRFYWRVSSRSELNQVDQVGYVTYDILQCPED
structure (smiles),measurement,setting,value
CC(O)CO (stereo not drawn),outcome,[1],inactive
Cc1cc(CCN2CCN(c3nsc4ccccc34)CC2)cc2c1NC(=O)CC2(C)C,outcome,[2],inactive
same,outcome,[3],inactive
same,AC50,[1],25.6 µM (active)
same,AC50,[4],25 µM (active)
Oc1cc2ccccc2c2ccccc12,AC50,[2],25 µM (active)
CCCCCCCCCCCCCCCS(=O)(=O)Oc1ccccc1,outcome,[2],inactive
same,outcome,[3],inactive
Cc1oc(-c2ccccc2)nc1CCOc1ccc(C[C@H](Nc2ccccc2C(=O)c2ccccc2)C(=O)O)cc1,AC50,[5],7.33 µM (active)
same,AC50,[6],16.1 µM (active)
same,outcome,[7],inactive
same,AC50,[8],11.9 µM (active)
CCCOc1sc(C(=O)N2CCC(c3cc(CN)ccc3F)CC2)c(C)c1Br,outcome,[7],inactive
same,outcome,[9],inactive
same,outcome,[10],inactive
OCCC(F)(F)C(F)(F)C(F)(F)C(F)(F)C(F)(F)C(F)(F)C(F)(F)C(F)(F)F,outcome,[11],inactive
ClC1=C(Cl)C(Cl)(Cl)C(Cl)=C1Cl,outcome,[12],inactive
NC(=O)N1C(=O)C(C(=O)c2cc(Cl)cs2)c2cc(F)c(Cl)cc21 (stereo not drawn),AC50,[9],25 µM (active)
CCCCCCCCOC(=O)CCCCCCCCC(=O)OCCCCCCCC,outcome,[2],inactive
NC(=O)N(O)[C@@H]1C=C[C@H](Oc2cccc(Oc3ccc(F)cc3)c2)C1,AC50,[3],23 µM (active)
same,outcome,[10],inactive
O=[N+]([O-])c1ccc(O)cc1,outcome,[11],inactive
same,outcome,[13],inactive
